Reference: the supplement of paper PMC7366291
Where a name gives a salt, the structure may show the parent alone. ± gives the standard deviation of the averaged measurements.

What follows are compounds tested on Danio rerio Tg(wt1b:EGFP) embryo, pronephros (assay: glomerular width (mean of left and right), fold change vs DMSO control; higher = wider glomerulus). Conditions: 25 µM; exposure: 24-48 hpf.
Method in brief: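 In HEPES-buffered E3 with 0.003% PTU and 0.5% DMSO, dechorionated Tg(wt1b:EGFP) zebrafish embryos were exposed to 25 μM compound from 24 to 48 hpf at 28.5°C. Pronephroi were then imaged dorsally at 470 nm in 10 z-slices, in 96-well plates filled with agarose. On maximum projections, a Fiji macro turned 16 manually placed reference points into distances and angles, and values more than 2 SD from the feature mean were excluded. Features are fold changes relative to the mean of DMSO-treated embryos from the same day.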
`COc1ncnc(NS(=O)(=O)c2ccc(N)cc2)c1OC` [Sulfadoxine] showed a glomerular width of 0.997 ± 0.062.
For `Cn1c(=O)c2c(ncn2CC(=O)O)n(C)c1=O` [Acefylline], the glomerular width was 1 ± 0.029.
`COc1ccc(C(=O)c2ccccc2O)c(O)c1` [Dioxybenzone] gave a glomerular width of 0.84 ± 0.044.
`Cc1ccc(O)c([C@H](CCN(C(C)C)C(C)C)c2ccccc2)c1` [Tolterodine tartrate] was tested, and the glomerular width was 1.06 ± 0.022.

Each compound was assayed on Danio rerio Tg(wt1b:EGFP) embryo, pronephros (assay: fraction of imaged embryos annotated as normal kidney; higher = less nephrotoxic; extreme values may be limits of the assay). Conditions: 25 µM; exposure: 24-48 hpf.
Method in brief: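 The value given is the share of embryos in each treatment scored as having a normal kidney. To obtain it, dechorionated Tg(wt1b:EGFP) zebrafish embryos were treated from 24 to 48 hpf at 28.5°C with 25 μM compound in 0.5% DMSO, in 5 mM HEPES-buffered E3 with 0.003% PTU. Pronephroi were imaged by widefield fluorescence (470 nm, 10 z-slices), and every embryo was annotated by hand from maximum projections.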
`CC1(C)O[C@@H]2C[C@H]3[C@@H]4CCC5=CC(=O)C=C[C@]5(C)[C@H]4[C@@H](O)C[C@]3(C)[C@]2(C(=O)CO)O1` [Desonide] was tested, and the “fraction of imaged embryos annotated as normal kidney” value (from here on “fraction of imaged embryos annotated”) was 0.167.
In the case of `NNC(=O)c1ccncc1` [Isoniazid], the “fraction of imaged embryos annotated” value is reported as 1.
With `O=c1[nH]c(=O)n(C2CCCO2)cc1F` (stereo not drawn) [Tegafur] the “fraction of imaged embryos annotated” value was 0.917.
For `CN1CCOC(c2ccccc2)c2ccccc2C1` (stereo not drawn) [Nefopam hydrochloride], the “fraction of imaged embryos annotated” value was 0.909.
For `COc1ccc(/C=C/C(=O)Nc2ccccc2C(=O)O)cc1OC` [Tranilast], the “fraction of imaged embryos annotated” value was 0.583.
For `NS(=O)(=O)c1cc(C(=O)O)c(NCc2ccco2)cc1Cl` [Furosemide], the “fraction of imaged embryos annotated” value was 0.818.
In the case of `C[N+](C)(C)CCCCCC[N+](C)(C)C` [Hexamethonium dibromide dihydrate], the “fraction of imaged embryos annotated” value is reported as 0.667.
`CCn1cc(C(=O)O)c(=O)c2cnc(N3CCNCC3)nc21` [Pipemidic acid] was tested, and the “fraction of imaged embryos annotated” value was 0.75.
For `c1ccc2c(CC3=NCCN3)cccc2c1` [Naphazoline hydrochloride], the “fraction of imaged embryos annotated” value was 1.
In the case of `CN(C)CCC(c1ccc(Cl)cc1)c1ccccn1` (stereo not drawn) [Chlorpheniramine maleate], the “fraction of imaged embryos annotated” value is reported as 0.667.
With `COc1ccc(CN2CCN(C(c3ccc(F)cc3)c3ccc(F)cc3)CC2)c(OC)c1OC` [Lomerizine hydrochloride] the “fraction of imaged embryos annotated” value was 0.583.
In the case of `CN(C)CCC=C1c2ccccc2COc2ccccc21` [Doxepin hydrochloride], the “fraction of imaged embryos annotated” value is reported as 0.917.
With `CCN(CC)CCNc1ccc(CO)c2sc3ccccc3c(=O)c12` [Hycanthone] the “fraction of imaged embryos annotated” value was 0.833.
`Nc1ccccc1S(N)(=O)=O` [2-Aminobenzenesulfonamide] was tested, and the “fraction of imaged embryos annotated” value was 0.917.
`C[C@@H](O)[C@H]1C(=O)N2C(C(=O)O)=C(SCCNC=N)C[C@H]12` [Imipenem] was tested, and the “fraction of imaged embryos annotated” value was 1.
`CCOc1ccccc1OC(c1ccccc1)C1CNCCO1` (stereo not drawn) [Reboxetine mesylate] was tested, and the “fraction of imaged embryos annotated” value was 0.909.
In the case of `CC(C)(O)c1ccccc1CC[C@@H](SCC1(CC(=O)O)CC1)c1cccc(/C=C/c2ccc3ccc(Cl)cc3n2)c1` [Montelukast], the “fraction of imaged embryos annotated” value is reported as 0.833.
With `CN(C)C/C=C(/c1ccc(Br)cc1)c1cccnc1` [Zimelidine dihydrochloride monohydrate] the “fraction of imaged embryos annotated” value was 0.75.
For `Cc1ccc(S(=O)(=O)NC(=O)NN2CC3CCCC3C2)cc1` (stereo not drawn) [Gliclazide], the “fraction of imaged embryos annotated” value was 0.917.
`CN[C@H](CC(C)C)C(=O)N[C@H]1C(=O)N[C@@H](CC(N)=O)C(=O)N[C@H]2C(=O)N[C@H]3C(=O)N[C@H](C(=O)N[C@H](C(=O)O)c4cc(O)cc(O)c4-c4cc3ccc4O)[C@H](O)c3ccc(c(Cl)c3)Oc3cc2cc(c3O[C@@H]2O[C@H](CO)[C@@H](O)[C@H](O)[C@H]2O[C@H]2C[C@](C)(N)[C@H](O)[C@H](C)O2)Oc2ccc(cc2Cl)[C@H]1O` [Vancomycin hydrochloride] was tested, and the “fraction of imaged embryos annotated” value was 0.909.
With `CC(C)NCC(O)c1ccc2ccccc2c1` (stereo not drawn) [Pronethalol hydrochloride] the “fraction of imaged embryos annotated” value was 0.833.
`CC1CS(=O)(=O)CCN1/N=C/c1ccc([N+](=O)[O-])o1` (stereo not drawn) [Nifurtimox] was tested, and the “fraction of imaged embryos annotated” value was 0.917.
In the case of `c1ccc(C2CN3CCSC3=N2)cc1` (stereo not drawn) [Tetramisole hydrochloride], the “fraction of imaged embryos annotated” value is reported as 0.75.
In the case of `COC1=CC(=O)C[C@@H](C)[C@]12Oc1c(Cl)c(OC)cc(OC)c1C2=O` [Griseofulvin], the “fraction of imaged embryos annotated” value is reported as 0.917.
With `Cc1ncc([N+](=O)[O-])n1CC(O)CCl` (stereo not drawn) [Ornidazole] the “fraction of imaged embryos annotated” value was 0.75.
In the case of `Cc1noc(NS(=O)(=O)c2ccc(N)cc2)c1C` [Sulfisoxazole], the “fraction of imaged embryos annotated” value is reported as 0.75.
`C[C@@]1(O)CCOC(=O)C1` [Mevalonic-D, L acid lactone] was tested, and the “fraction of imaged embryos annotated” value was 0.75.
For `Clc1cccc(Cl)c1NC1=NCCN1` [Clonidine hydrochloride], the “fraction of imaged embryos annotated” value was 0.583.
In the case of `CC(=O)N(O)CCCCCNC(=O)CCC(=O)N(O)CCCCCNC(=O)CCC(=O)N(O)CCCCCN` [Deferoxamine mesylate], the “fraction of imaged embryos annotated” value is reported as 0.917.
For `COC(=O)C1=C(C)NC(C)=C(C(=O)OC)C1c1ccccc1[N+](=O)[O-]` [Nifedipine], the “fraction of imaged embryos annotated” value was 0.
`COc1ccc(-c2ccc(=N)n(CCCC(=O)O)n2)cc1` [Gabazine bromide] was tested, and the “fraction of imaged embryos annotated” value was 0.667.
In the case of `CCN(CC)C(=O)Nc1ccc(OCC(O)CNC(C)(C)C)c(C(C)=O)c1` (stereo not drawn) [Celiprolol hydrochloride], the “fraction of imaged embryos annotated” value is reported as 0.833.
In the case of `CCN(CC)CCCC(C)Nc1ccnc2cc(Cl)ccc12` (stereo not drawn) [Chloroquine diphosphate], the “fraction of imaged embryos annotated” value is reported as 1.
With `CN(C)CCCN1c2ccccc2CCc2ccccc21` [Imipramine hydrochloride] the “fraction of imaged embryos annotated” value was 0.75.
`CNCCC(Oc1ccc(C(F)(F)F)cc1)c1ccccc1` (stereo not drawn) [Fluoxetine hydrochloride] was tested, and the “fraction of imaged embryos annotated” value was 0.583.
For `COc1ncnc(NS(=O)(=O)c2ccc(N)cc2)c1OC` [Sulfadoxine], the “fraction of imaged embryos annotated” value was 0.833.
For `Cn1c(=O)c2c(ncn2CC(=O)O)n(C)c1=O` [Acefylline], the “fraction of imaged embryos annotated” value was 0.917.
For `COc1ccc(C(=O)c2ccccc2O)c(O)c1` [Dioxybenzone], the “fraction of imaged embryos annotated” value was 0.417.
`Cc1ccc(O)c([C@H](CCN(C(C)C)C(C)C)c2ccccc2)c1` [Tolterodine tartrate] was tested, and the “fraction of imaged embryos annotated” value was 0.818.
